Results on six molecules are retold here after PubChem BioAssay (EPA / NIEHS).

Experiment [1] can be described thus: ATG_CRE_CIS: Attagene CIS-FACTORIAL HepG2 Assay for human cAMP Responsive Element (CRE) binding protein 3 (AID 2282926). As to conditions: HepG2 CRE cis-reporter, Attagene multiplexed mRNA; actives raise or lower the signal. Put shortly: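 We dosed HepG2 cells bearing multiple cis-promoter reporter units for 24 h and measured reporter mRNA by RT-PCR with capillary electrophoresis detection. Bidirectional concentration-response fitting used DMSO as negative control.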

For experiment [2], the target named is CCAAT/enhancer-binding protein beta (Homo sapiens) (UniProt P17676). As to the kind of experiment: ATG_C_EBP_CIS: Attagene CIS-FACTORIAL HepG2 Assay for human CCAAT/Enhancer Binding Protein (C/EBP) beta (AID 2282927). As to conditions: HepG2 Attagene cis-factorial transcription factor reporter; actives raise or lower the signal. The method in brief:
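HepG2 transiently transfected with multiplexed reporter units under cis-regulatory promoters reporting endogenous C/EBPb activity. After 24 h exposure, reporter mRNA assayed by RT-PCR, fluorescent labelling, HpaI digestion and capillary electrophoresis; bidirectional fitting versus DMSO.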

Experiment [3] in a line: ATG_CMV_CIS: Attagene CIS-FACTORIAL HepG2 Assay for human CMV (Internal Marker) (AID 2282928).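 Also: endpoint acts as a background internal control marker rather than a target.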 The settings on record: HepG2 CMV promoter reporter, transcription factor profiling; actives raise or lower the signal. The method in brief: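 Cell system: HepG2, transiently transfected multiple reporter units under cis promoters. Exposure: 24 h. Detection: RT-PCR, FAM labeling, HpaI digestion, capillary electrophoresis. Analysis: bidirectional, DMSO baseline.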

A short description of experiment [4]: ATG_DR4_LXR_CIS: Attagene CIS-FACTORIAL HepG2 Assay for human Liver X Receptor (LXR), DR4 submotif (AID 2282929). The settings on record: HepG2 Attagene DR4 cis-reporter, mRNA transcription; actives raise or lower the signal. The method in brief: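 HepG2 cells transiently transfected with cis-promoter-driven multiplexed reporter units (DR4 element) were dosed for 24 h. Reporter mRNA was quantified by RT-PCR, fluorescent primer extension, HpaI digestion and capillary electrophoresis; bidirectional fitting versus DMSO baseline.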

The target of experiment [5] is Aryl hydrocarbon receptor (Homo sapiens) (UniProt P35869). In words: ATG_Ahr_CIS: Attagene CIS-FACTORIAL HepG2 Assay for human Aryl Hydrocarbon Receptor (Ahr) (AID 2282930). The settings on record: HepG2 AhR cis-factorial reporter transcription; actives raise or lower the signal. Put shortly:
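HepG2 cells transiently transfected with cis-element-driven multiplexed reporter units; endogenous AhR activity read as reporter mRNA 24 h after dosing, via RT-PCR, 6-FAM labelling, HpaI digestion and capillary electrophoresis. Bidirectional fit relative to DMSO.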

Experiment [6] can be described thus: ATG_AP_1_CIS: Attagene CIS-FACTORIAL HepG2 Assay for human Activator Protein 1 (AP-1) (AID 2282931). The settings on record: HepG2 Attagene cis-factorial AP-1 reporter mRNA; actives raise or lower the signal. Put shortly:
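HepG2 cells transiently transfected with cis-element-driven multiplex reporter units; 24 h compound exposure. Reporter mRNA quantified by RT-PCR, FAM-labelled fragments resolved by capillary electrophoresis; bidirectional fit versus DMSO baseline.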

The nature of experiment [7]: ATG_AP_2_CIS: Attagene CIS-FACTORIAL HepG2 Assay for human Activator Protein 2 (AP-2) (AID 2282932). As to conditions: HepG2 AP-2 cis-reporter, Attagene transcription factor profiling; actives raise or lower the signal. Put shortly: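 Multiplexed mRNA reporter assay in HepG2: cis-regulated units report endogenous factor activity after 24 h treatment. Fluorescence from capillary electrophoresis of RT-PCR products gives the signal, with DMSO as baseline.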

The target in experiment [8] is Transcription factor E2F1 (Homo sapiens) (UniProt Q01094). As to the kind of experiment: ATG_E2F_CIS: Attagene CIS-FACTORIAL HepG2 Assay for human E2F Transcription Factor 1 (AID 2282935). The settings on record: HepG2 Attagene cis-reporter, E2F reporter RNA transcripts; actives raise or lower the signal. Put shortly: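 Measures reporter transcript levels via RT-PCR with capillary electrophoresis detection in HepG2 cells harboring cis-regulated reporter units; 24 h post-dose; bidirectional curve fitting with DMSO as baseline.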
Transcription factor E2F1 (Homo sapiens), sequence (Q01094 whole entry, looked up): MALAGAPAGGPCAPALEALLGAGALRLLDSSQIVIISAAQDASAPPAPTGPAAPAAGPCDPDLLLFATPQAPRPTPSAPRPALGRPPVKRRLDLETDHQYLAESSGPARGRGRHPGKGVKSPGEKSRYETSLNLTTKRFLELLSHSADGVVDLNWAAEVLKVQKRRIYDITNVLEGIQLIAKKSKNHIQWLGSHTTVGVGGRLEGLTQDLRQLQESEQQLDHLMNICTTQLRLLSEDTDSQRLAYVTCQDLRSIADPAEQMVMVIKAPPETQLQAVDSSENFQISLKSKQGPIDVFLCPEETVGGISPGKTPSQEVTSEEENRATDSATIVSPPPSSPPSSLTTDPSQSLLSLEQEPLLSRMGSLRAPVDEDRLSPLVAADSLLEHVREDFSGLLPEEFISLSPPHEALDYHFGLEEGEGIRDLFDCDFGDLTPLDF

Experiment [9] can be described thus: ATG_E_Box_CIS: Attagene CIS-FACTORIAL HepG2 Assay for human Enhancer Box (E-box) (AID 2282936). The settings on record: HepG2 E-box cis-reporter transcription, actives raise or lower the signal. The method in brief: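 First, HepG2 cells receive multiple cis-regulated reporter constructs by transient transfection. Next, chemicals are applied for 24 h. Finally, reporter mRNA is quantified via RT-PCR and capillary electrophoresis, with DMSO as baseline.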

The nature of experiment [10]: ATG_M_61_CIS: Attagene CIS-FACTORIAL HepG2 Assay for M61 Transcription Factor (Internal Marker) (AID 2282937). The settings on record: HepG2 Attagene CIS-FACTORIAL M61 internal marker reporter; actives raise or lower the signal. The method in brief: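 HepG2 cells transiently transfected with cis-element-driven multiple reporter transcription units, dosed for 24 h. Reporter mRNA measured by RT-PCR, 6-FAM primer-extension labelling, HpaI digestion and capillary electrophoresis; bidirectional fit versus DMSO baseline.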

A short description of experiment [11]: ATG_EGR_CIS: Attagene CIS-FACTORIAL HepG2 Assay for human Early Growth Response 1 (EGR1) (AID 2282938). As to conditions: HepG2 Attagene CIS-FACTORIAL EGR reporter mRNA; actives raise or lower the signal. Put shortly: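 HepG2 cells transiently transfected with cis-promoter-driven multiplexed reporter transcription units; reporter mRNA measured 24 h after compound dosing by RT-PCR, 6-FAM primer extension, HpaI digestion and capillary electrophoresis. Bidirectional fit versus DMSO baseline.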

A short description of experiment [12]: ATG_M_19_CIS: Attagene CIS-FACTORIAL HepG2 Assay for M19 Transcription Factor (Internal Marker) (AID 2282939). As to conditions: HepG2 Attagene CIS-FACTORIAL M19 internal marker reporter; actives raise or lower the signal. Put shortly:
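HepG2 cells transiently transfected with cis-regulated multiple reporter transcription units were dosed for 24 h; reporter mRNA was quantified by RT-PCR, 6-FAM primer-extension labelling, HpaI digestion and capillary electrophoresis, with bidirectional fitting against DMSO baseline.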

Experiment [13] can be described thus: ATG_ERE_CIS: Attagene CIS-FACTORIAL HepG2 Assay for Estrogen Response Element (ERE) (AID 2282940). As to conditions: HepG2 ERE cis-reporter, Attagene RNA transcript; actives raise or lower the signal. Put shortly:
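HepG2 cells transiently transfected with cis-promoter-driven multiplexed reporter transcription units report endogenous TF activity. After 24 h compound exposure, reporter mRNA is quantified by RT-PCR with capillary electrophoresis fluorescence; bidirectional fitting versus DMSO baseline.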

A short description of experiment [14]: ATG_Ets_CIS: Attagene CIS-FACTORIAL HepG2 Assay for human Erythroblast Transformation Specific (ETS) (AID 2282941). The settings on record: HepG2 ETS cis-reporter transcription, actives raise or lower the signal. Put shortly:
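After transient cis-reporter transfection, HepG2 cells receive test chemical for 24 h. Reporter mRNA levels, measured by RT-PCR and capillary electrophoresis fluorescence, are analysed bidirectionally relative to the DMSO baseline.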

The target in experiment [15] is Hepatocyte nuclear factor 3-beta (Homo sapiens) (UniProt Q9Y261). As to the kind of experiment: ATG_FoxA2_CIS: Attagene CIS-FACTORIAL HepG2 Assay for human Forkhead box A2 (FOXA2) (AID 2282942). The settings on record: HepG2 cis-reporter transcription factor activity, 24 h; actives raise or lower the signal. Put shortly:
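HepG2 cells transiently transfected with multiple cis-regulated reporter transcription units, dosed for 24 h. Reporter mRNA measured by RT-PCR, 6-FAM labelling, HpaI digestion and capillary electrophoresis; bidirectional fitting against DMSO baseline.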

Experiment [16] in a line: ATG_FoxO_CIS: Attagene CIS-FACTORIAL HepG2 Assay for human Forkhead box O (FoxO) (AID 2282943). The settings on record: HepG2 Attagene cis-reporter, FoxO element, mRNA; actives raise or lower the signal. The method in brief: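 HepG2 cells transiently transfected with cis-element-driven reporter units report endogenous FoxO activity. After 24 h chemical exposure, reporter mRNA quantified by RT-PCR, fluorescent labeling, HpaI digestion and capillary electrophoresis; bidirectional fit versus DMSO.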

The nature of experiment [17]: ATG_GATA_CIS: Attagene CIS-FACTORIAL HepG2 Assay for human GATA Binding Protein (AID 2282944). The settings on record: HepG2 GATA cis-element reporter, Attagene multiplex mRNA; actives raise or lower the signal. Put shortly: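 HepG2 cells transiently transfected with multiplexed cis-element reporter units reflecting endogenous transcription factor activity; reporter mRNA measured after 24 h dosing by RT-PCR, 6-FAM labeling, HpaI digestion and capillary electrophoresis. Bidirectional fitting versus DMSO baseline.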

Experiment [18] can be described thus: ATG_GLI_CIS: Attagene CIS-FACTORIAL HepG2 Assay for human Zinc Finger Protein GLI1 (AID 2282945). As to conditions: HepG2, Attagene cis-factorial reporter mRNA, GLI element; actives raise or lower the signal. The method in brief: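 Transiently transfected HepG2 cells report endogenous transcription factor activity via cis-element-driven reporter units. After 24 h compound exposure, reporter mRNA was measured by RT-PCR with capillary electrophoresis; bidirectional fitting against DMSO baseline.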

Experiment [19] has as its target Retinoic acid receptor alpha (Homo sapiens) (UniProt P10276). As to the kind of experiment: ATG_DR5_RAR_CIS: Attagene CIS-FACTORIAL HepG2 Assay for human Retinoic Acid Receptor Alpha (RARE), DR5 submotif (AID 2282934). The settings on record: HepG2 Attagene cis-factorial RARE DR5 reporter, mRNA; actives raise or lower the signal. Put shortly:
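HepG2 cells transiently transfected with multiplexed reporter units; DR5 cis-element drives reporter through endogenous transcription factors. After 24 h dosing, reporter mRNA quantified by RT-PCR, fluorescent labeling, HpaI digestion and capillary electrophoresis; bidirectional fitting versus DMSO.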

SMILES strings stand for the structures. Active and inactive are the calls of the source. The calls were made as follows: active = hit-call score of the fitted dose curve at least 0.9, where 1 is the maximum; inactive = score below 0.9.

Hepatocyte nuclear factor 3-beta (Homo sapiens), sequence (Q9Y261 whole entry, looked up): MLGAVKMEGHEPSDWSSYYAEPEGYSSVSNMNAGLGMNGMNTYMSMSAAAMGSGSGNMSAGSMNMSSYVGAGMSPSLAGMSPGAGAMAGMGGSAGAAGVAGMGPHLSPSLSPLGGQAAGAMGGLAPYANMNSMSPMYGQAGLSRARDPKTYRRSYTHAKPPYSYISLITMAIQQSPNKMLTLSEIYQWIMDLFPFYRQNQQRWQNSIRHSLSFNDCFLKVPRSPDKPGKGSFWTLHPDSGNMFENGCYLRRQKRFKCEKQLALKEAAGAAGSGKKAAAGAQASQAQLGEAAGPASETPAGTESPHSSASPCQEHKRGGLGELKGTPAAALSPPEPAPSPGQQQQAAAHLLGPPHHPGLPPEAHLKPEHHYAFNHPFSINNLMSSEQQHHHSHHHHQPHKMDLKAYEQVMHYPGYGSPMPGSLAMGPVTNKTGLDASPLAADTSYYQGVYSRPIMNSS
CCAAT/enhancer-binding protein beta (Homo sapiens), sequence (P17676 whole entry, looked up): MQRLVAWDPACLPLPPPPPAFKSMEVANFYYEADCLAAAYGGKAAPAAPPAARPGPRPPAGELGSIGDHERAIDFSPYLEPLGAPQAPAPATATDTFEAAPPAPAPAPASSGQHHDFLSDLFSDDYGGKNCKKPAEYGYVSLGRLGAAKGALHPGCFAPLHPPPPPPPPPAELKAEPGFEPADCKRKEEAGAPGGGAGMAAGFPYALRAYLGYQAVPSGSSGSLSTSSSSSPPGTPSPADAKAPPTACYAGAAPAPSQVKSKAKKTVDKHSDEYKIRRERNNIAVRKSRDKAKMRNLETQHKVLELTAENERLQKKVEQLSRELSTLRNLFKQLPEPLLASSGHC
Aryl hydrocarbon receptor (Homo sapiens), sequence (P35869 whole entry, looked up): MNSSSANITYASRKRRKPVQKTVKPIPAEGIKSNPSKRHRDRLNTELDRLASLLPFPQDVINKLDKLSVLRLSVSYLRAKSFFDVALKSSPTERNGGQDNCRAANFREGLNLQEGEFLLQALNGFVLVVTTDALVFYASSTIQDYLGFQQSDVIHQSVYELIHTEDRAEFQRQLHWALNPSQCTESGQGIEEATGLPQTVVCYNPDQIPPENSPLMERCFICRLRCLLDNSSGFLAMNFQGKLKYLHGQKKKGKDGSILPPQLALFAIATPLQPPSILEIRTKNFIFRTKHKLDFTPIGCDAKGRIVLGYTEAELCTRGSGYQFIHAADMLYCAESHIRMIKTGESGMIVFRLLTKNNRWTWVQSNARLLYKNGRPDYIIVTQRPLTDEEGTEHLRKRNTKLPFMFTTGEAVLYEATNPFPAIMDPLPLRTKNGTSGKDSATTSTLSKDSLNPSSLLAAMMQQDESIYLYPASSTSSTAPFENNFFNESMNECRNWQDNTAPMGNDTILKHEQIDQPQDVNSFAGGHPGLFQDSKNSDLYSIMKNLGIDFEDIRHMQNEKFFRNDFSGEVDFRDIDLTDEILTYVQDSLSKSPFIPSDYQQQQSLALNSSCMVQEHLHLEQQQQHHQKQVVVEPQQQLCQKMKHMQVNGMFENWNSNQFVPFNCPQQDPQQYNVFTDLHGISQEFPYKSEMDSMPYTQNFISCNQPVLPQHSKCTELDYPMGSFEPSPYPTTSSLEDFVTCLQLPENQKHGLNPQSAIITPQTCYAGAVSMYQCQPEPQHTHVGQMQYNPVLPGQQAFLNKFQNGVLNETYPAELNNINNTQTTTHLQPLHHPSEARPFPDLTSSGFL
Retinoic acid receptor alpha (Homo sapiens), sequence (P10276 whole entry, looked up): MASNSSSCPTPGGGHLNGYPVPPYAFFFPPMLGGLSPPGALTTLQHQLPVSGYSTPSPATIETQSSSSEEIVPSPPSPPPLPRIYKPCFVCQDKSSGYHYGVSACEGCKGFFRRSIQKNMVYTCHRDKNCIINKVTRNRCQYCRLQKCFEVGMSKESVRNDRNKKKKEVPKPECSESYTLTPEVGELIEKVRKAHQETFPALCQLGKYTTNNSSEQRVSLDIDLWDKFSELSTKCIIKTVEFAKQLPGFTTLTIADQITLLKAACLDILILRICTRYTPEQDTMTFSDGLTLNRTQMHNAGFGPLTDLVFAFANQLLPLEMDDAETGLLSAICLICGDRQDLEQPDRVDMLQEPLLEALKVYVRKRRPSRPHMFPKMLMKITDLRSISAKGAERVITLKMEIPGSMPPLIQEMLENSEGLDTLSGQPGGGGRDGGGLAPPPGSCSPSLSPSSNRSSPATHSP

On to `O=C(O)C(Cl)Cl`, for which the result in experiment [1], in [2], in experiment [3], in experiment [4], in experiment [5] and in experiment [6] was inactive. Moreover, the molecule was classed as inactive in experiment [7], in [8], in experiment [9], in experiment [10], in experiment [11] and in [12]. For the same molecule, the call in [13], in experiment [14], in experiment [15], in experiment [16], in [17] and in experiment [18] was inactive.

With `c1nc[nH]n1`, the result in experiment [1], in experiment [2], in experiment [3], in experiment [4], in experiment [5] and in [6] was inactive. In addition, the outcome in experiment [7], in experiment [8], in experiment [9], in experiment [10], in experiment [11] and in experiment [12] was inactive. The outcome in [14], in experiment [15], in experiment [16], in experiment [17] and in experiment [18] was inactive. Also, the AC50 in [13] was 29 µM (active).

For `CCOP(=S)(OCC)SCS(=O)(=O)CC`, the molecule was called inactive in experiment [1], in experiment [2], in experiment [3], in experiment [4], in [5] and in [6]. The molecule was classed as inactive in [7], in experiment [19], in [8], in [9], in [10] and in [11]. Also, the molecule was classed as inactive in [12], in experiment [13], in [14], in [15], in experiment [16] and in [17]. For the same molecule, the molecule was classed as inactive in [18].

For `CC(C)(C)c1ccc(O)cc1`, the outcome in [2], in experiment [4], in [5], in experiment [7], in experiment [8] and in experiment [9] was inactive. In addition, the call in experiment [11], in experiment [12], in experiment [14], in experiment [15], in [16] and in experiment [17] was inactive. In addition, the outcome in [18] was inactive. The AC50 in [3] is 100 µM (active); in [13], 3.14 µM (active).

Consider `O=C(CBr)OCc1ccccc1`, for which the call in experiment [1], in experiment [2], in experiment [3], in [4], in experiment [5] and in experiment [6] was inactive. Besides, the result in experiment [7], in [19], in [8], in experiment [9], in experiment [11] and in experiment [12] was inactive. For the same molecule, the result in experiment [14], in experiment [15], in [16], in experiment [17] and in experiment [18] was inactive. Moreover, the AC50 in experiment [13] was 100 µM (active).

On to `NNC(N)=S`, for which the molecule was called inactive in experiment [1], in experiment [2], in [3], in experiment [4], in experiment [5] and in experiment [6]. Moreover, the result in [7], in experiment [19], in experiment [8], in experiment [9], in experiment [10] and in experiment [11] was inactive. For the same molecule, the molecule was classed as inactive in [12], in experiment [13], in experiment [14], in [15], in experiment [16] and in experiment [17]. Also, the molecule was classed as inactive in experiment [18].
